Data: PubChem BioAssay
Calls of active or inactive are those of the source. Unless noted, the rule behind the calls is not given here.

Experiments:
[1] = resazurin metabolic signal in HepG2 cells – cell-based, resazurin fluorescence, 24 h, PK04 Diversity Set, profiling panel (AID 1172); conditions: HepG2 viability, higher = more signal
[2] = budding yeast growth changes without added modifier – OD600, strain BY4716, 24 h, basal condition, primary screen (AID 1173); conditions: S. cerevisiae BY4716 growth, OD600, 24 h; higher = more signal, called active from +8 up or from −8 down
[3] = viability profiling in MM1S myeloma cells – cell-based, resazurin fluorescence, basal, 24 h, PK04 Diversity Set, profiling panel (AID 1174); conditions: higher = more signal, called active from +8 up or from −8 down;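 note: MM1S multiple myeloma cell line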
[4] = molecular target: Dihydroorotate dehydrogenase (quinone), mitochondrial (Plasmodium falciparum (isolate 3D7)) (UniProt Q08210); assay: inhibition of P. falciparum DHODH – biochemical, C-terminal His tag, absorbance 600 nm, primary screen (AID 1175); conditions: PfDHODH enzyme, DCIP absorbance 600 nm; higher = more signal, called active from +8 up or from −8 down;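 note: recombinant parasite enzyme with a five histidine tag at its C terminus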
Sequence of Dihydroorotate dehydrogenase (quinone), mitochondrial (Plasmodium falciparum (isolate 3D7)) (Q08210 whole entry, looked up): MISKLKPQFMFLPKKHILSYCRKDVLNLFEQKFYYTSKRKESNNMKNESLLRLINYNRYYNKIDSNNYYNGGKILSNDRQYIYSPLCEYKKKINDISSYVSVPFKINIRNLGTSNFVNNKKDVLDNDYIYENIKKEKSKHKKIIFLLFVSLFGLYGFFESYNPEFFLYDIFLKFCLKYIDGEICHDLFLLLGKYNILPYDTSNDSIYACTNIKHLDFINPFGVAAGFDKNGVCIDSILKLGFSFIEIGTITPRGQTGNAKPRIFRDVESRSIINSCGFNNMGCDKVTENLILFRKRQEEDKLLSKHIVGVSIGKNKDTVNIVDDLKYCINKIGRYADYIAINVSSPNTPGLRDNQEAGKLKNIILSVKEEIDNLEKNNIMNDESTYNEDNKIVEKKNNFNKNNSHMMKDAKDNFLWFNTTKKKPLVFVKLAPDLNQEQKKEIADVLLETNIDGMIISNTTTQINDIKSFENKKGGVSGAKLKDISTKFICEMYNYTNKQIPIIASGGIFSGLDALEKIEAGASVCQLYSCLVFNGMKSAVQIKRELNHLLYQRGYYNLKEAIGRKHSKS

[5] = inhibition of PAO1 biofilm formation – strain PAO1, LB-PBS medium, absorbance 600 nm, primary screen (AID 1176); conditions: P. aeruginosa PAO1 growth/biofilm, A600, 12 h; higher = more signal
[6] = growth modulation of vineyard yeast isolate – strain RM11-1a, OD600, basal, 24 h, primary screen (AID 1177);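 note: cultures grown under basal conditions with no added stressor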; conditions: S. cerevisiae RM11-1a growth, OD600, 24 h; higher = more signal, called active from +8 up or from −8 down
[7] = growth of efflux-deficient E. coli DRC39 – strain DRC39, OD650, 24 h, E. coli filamentation inducers, primary screen (AID 1178);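 note: growth measured as culture turbidity by optical density at 650 nm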; conditions: E. coli DRC39 acrAB, higher = more signal, called active from +8 up or from −8 down
[8] = growth of efflux-deficient E. coli DRC39 – strain DRC39, OD650, 48 h, E. coli filamentation inducers, primary screen (AID 1179);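 note: screen aims at cell division blockers that make cells filament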; conditions: E. coli DRC39 delta-acrAB growth, higher = more signal, called active from +8 up or from −8 down
[9] = viability profiling in RPMI8226 myeloma cells – cell-based, resazurin fluorescence, basal, 24 h, PK04 Diversity Set, profiling panel (AID 1180); conditions: higher = more signal;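 note: RPMI8826 multiple myeloma cell line at 5000 cells per well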
[10] = molecular target: E3 ubiquitin-protein ligase XIAP (Homo sapiens) (UniProt P98170); assay: small molecules binding XIAP protein – biophysical, small-molecule microarray, fluorescence 635 nm, primary screen (AID 1181); conditions: higher = more signal;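 note: score merges 667 nm emission and signal to noise over triplicate slides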
Sequence of E3 ubiquitin-protein ligase XIAP (Homo sapiens) (P98170 whole entry, looked up, the tested form may be a part): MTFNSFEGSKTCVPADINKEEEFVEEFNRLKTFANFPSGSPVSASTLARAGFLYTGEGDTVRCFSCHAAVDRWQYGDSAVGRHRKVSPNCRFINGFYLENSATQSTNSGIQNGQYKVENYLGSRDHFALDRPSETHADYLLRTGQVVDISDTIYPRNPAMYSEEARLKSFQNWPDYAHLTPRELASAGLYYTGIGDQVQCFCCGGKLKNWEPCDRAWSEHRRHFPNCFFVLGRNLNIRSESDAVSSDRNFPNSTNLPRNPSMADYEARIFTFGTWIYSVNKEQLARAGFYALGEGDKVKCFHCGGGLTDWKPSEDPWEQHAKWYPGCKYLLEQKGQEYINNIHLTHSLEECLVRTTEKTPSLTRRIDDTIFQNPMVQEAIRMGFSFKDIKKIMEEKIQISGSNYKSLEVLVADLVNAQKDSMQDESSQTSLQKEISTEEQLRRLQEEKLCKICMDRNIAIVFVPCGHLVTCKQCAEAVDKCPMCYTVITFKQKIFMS

[11] = test system: XIP peptide (Xip251-270) binding; assay: XIP fragment 251-270 binding compounds – biochemical, small-molecule microarray, fluorescence 635/667 nm, 0.1 µg/mL protein, primary screen (AID 1182); conditions: fluorescent protein binding, 635 nm, higher = more signal, called active from +8 up or from −8 down
XIP peptide (Xip251-270) = assay: compounds binding XIP fragment 251-270 – biochemical, small-molecule microarray, fluorescence 635/667 nm, 0.5 µg/mL protein, primary screen (AID 1183); conditions: fluorescence 635 nm, higher = more signal
[12] = blood-stage malaria parasite viability loss – strain 3D7, DAPI fluorescence, 100 nL, primary screen (AID 1184);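 note: parasites grown inside human red blood cells in medium with human serum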; conditions: P. falciparum 3D7 growth, 3 d, higher = more signal
[13] = molecular target: Homeobox protein Hox-A13 (Mus musculus) (UniProt Q62424); assay: disruptors of Hoxa13 oligonucleotide interaction – biochemical, fluorescence polarization, labeled oligonucleotide, primary screen (AID 1185); conditions: Hoxa13:DNA binding, 15 min, higher = more signal, called active from +8 up or from −8 down
Sequence of Homeobox protein Hox-A13 (Mus musculus) (Q62424 whole entry, looked up): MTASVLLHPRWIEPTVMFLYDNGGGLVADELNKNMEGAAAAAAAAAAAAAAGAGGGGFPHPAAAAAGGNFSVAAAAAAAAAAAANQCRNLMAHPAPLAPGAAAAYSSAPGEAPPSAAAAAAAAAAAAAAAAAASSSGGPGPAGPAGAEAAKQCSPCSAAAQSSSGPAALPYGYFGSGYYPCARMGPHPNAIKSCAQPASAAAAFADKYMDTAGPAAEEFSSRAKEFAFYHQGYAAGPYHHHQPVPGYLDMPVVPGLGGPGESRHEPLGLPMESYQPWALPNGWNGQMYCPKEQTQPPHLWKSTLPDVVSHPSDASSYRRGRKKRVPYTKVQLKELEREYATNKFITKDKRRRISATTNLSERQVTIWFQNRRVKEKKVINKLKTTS

[14] = blockers of DNA damage checkpoint Chk1 activation – imaging, HeLa, hydroxyurea, phospho-Chk1 antibody, percent positive cells, primary screen (AID 1186); conditions: hydroxyurea-induced phospho-Chk1 immunofluorescence imaging, higher = more signal
[15] = blockers of DNA damage checkpoint Chk1 activation – imaging, HeLa, hydroxyurea, phospho-Chk1 nuclear intensity, primary screen (AID 1187); conditions: hydroxyurea-induced phospho-Chk1 immunofluorescence imaging, higher = more signal

Compound | z-score [1] | z-score [2] | z-score [3] | composite z-score [4] | z-score [5] | z-score [6] | z-score [7] | z-score [8] | z-score [9] | composite z-score [10] | composite z-score [11] | composite z-score (XIP peptide (Xip251-270)) | z-score [12] | z-score [13] | z-score [14] | z-score [15]
CN1C(=O)C2C=CC(C(O)c3ccccn3)N(N(c3ccccc3)c3ccccc3)C2C1=O (stereo not given) | -1.15 | 0.527 (inactive) | -0.555 (inactive) | 0.464 (inactive) | 1.01 (inactive) | 0.429 (inactive) | -0.155 (inactive) | -0.38 (inactive) | -0.368 | 0.304 | -0.365 (inactive) | 0.891 | -0.215 | -8.63 (active) | 0.46 (inactive) | -0.024 (inactive)
COC(=O)[C@@]1(Cc2ccccc2)[C@@H]2C(=CC(=O)[C@H]2CC(=O)C(=O)N(C)C)CN1C(=O)c1ccccc1 | -1.24 | 0.292 (inactive) | -5.19 (inactive) | -0.435 (inactive) | -0.0856 (inactive) | -0.224 (inactive) | 0.677 (inactive) | -0.0631 (inactive) | -5.21 | 0.0239 | 0.0477 (inactive) | 0.345 | -0.99 | -3.77 (inactive) | 0.0041 (inactive) | 0.253 (inactive)
Cc1ccc(S[C@]2(C(=O)O)CC(=O)N(Cc3cc(C(F)(F)F)cc(C(F)(F)F)c3)[C@@H]2c2ccc(CO)cc2)cc1 | -0.403 | -0.54 (inactive) | -0.543 (inactive) | -0.254 (inactive) | 0.761 (inactive) | 0.988 (inactive) | -0.296 (inactive) | -0.526 (inactive) | -0.278 | -0.053 | -0.287 (inactive) | -1.25 | 0.777 | -3.18 (inactive) | 0.0261 (inactive) | -0.641 (inactive)
NC(=O)NCC#Cc1ccc2c(c1)[C@]1(C(=O)N2)[C@H](C(=O)NC[C@H](O)c2ccccc2)[C@H]2C(=O)O[C@H](c3ccccc3)[C@H](c3ccccc3)N2[C@@H]1c1ccc(OCCO)cc1 | 0.815 | 1.5 (inactive) | 0.449 (inactive) | -1.11 (inactive) | 1.72 (inactive) | 2.91 (inactive) | 0.615 (inactive) | 0.541 (inactive) | 1.3 | 0.11 | 0.869 (inactive) | 0.528 | -0.0803 | -2.75 (inactive) | 0.179 (inactive) | 0.446 (inactive)
COc1ccc([Si](C)(C)[C@H]2[C@H](CCO)O[C@@]3(C(=O)N(Cc4cccc(N5C(=O)COc6ccccc65)c4)c4ccccc43)[C@@H]2C)cc1 | -2.46 | 0.422 (inactive) | -3.44 (inactive) | 0.858 (inactive) | 2.44 (inactive) | 4.14 (inactive) | 2.23 (inactive) | 1.92 (inactive) | -4.91 | -0.132 | 0.595 (inactive) | 0.649 | -2.8 | -1.2 (inactive) | -0.327 (inactive) | 0.208 (inactive)
O=C(CS)NCCCCCCNC(=O)[C@H]1C[C@H]2C(=O)N[C@@H](Cc3ccccc3)C(=O)N2[C@H]1c1ccc(O)cc1 | 0.504 | 0.588 (inactive) | -0.619 (inactive) | -0.0269 (inactive) | 0.836 (inactive) | 0.252 (inactive) | 0.0577 (inactive) | -0.983 (inactive) | 0.158 | -0.166 | 0.398 (inactive) | 0.849 | -0.0607 | -1.23 (inactive) | -0.836 (inactive) | -0.555 (inactive)
Cc1ccc(S[C@]2(C(=O)O)CC(=O)N(Cc3ccccc3Cl)[C@@H]2c2ccc(CO)cc2I)cc1 | 0.457 | -3.19 (inactive) | -3.07 (inactive) | 0.297 (inactive) | 1.15 (inactive) | -0.78 (inactive) | 0.0071 (inactive) | -0.26 (inactive) | -2.19 | -0.0388 | -0.62 (inactive) | 0.261 | 0.204 | -2.54 (inactive) | 0.0343 (inactive) | 0.0261 (inactive)
CC(C)C[C@@H]1NC(=O)[C@@H]2C[C@H](C(=O)NCCCCN(C)C)[C@H](c3cccc(OCCO)c3)N2C1=O | 0.0064 | -0.453 (inactive) | 0.303 (inactive) | -1.21 (inactive) | 0.655 (inactive) | -0.121 (inactive) | 0.0825 (inactive) | -0.653 (inactive) | -0.127 | -0.0749 | 0.36 (inactive) | 0.755 | -0.192 | -3.41 (inactive) | -0.232 (inactive) | -0.455 (inactive)
C[C@@H]1NC(=O)[C@@]23C(=O)N[C@@H](Cc4ccccc4)C2[C@H](C)[C@@]2(C)O[C@H]2C3/C=C/C/C=C\CNC(=O)[C@@H]2CCCN2C1=O (stereo not given in full) | -0.289 | -0.963 (inactive) | -0.737 (inactive) | -0.972 (inactive) | 1.28 (inactive) | -0.142 (inactive) | -0.4 (inactive) | -0.188 (inactive) | -0.0461 | -0.102 | -0.85 (inactive) | -0.103 | 0.934 | -3.68 (inactive) | -0.0354 (inactive) | 0.186 (inactive)
O=C1NC(=O)C2C1C=CC(C(O)CCc1ccccc1)N2Nc1ccc(Cl)cc1Cl (stereo not given) | -1.24 | -3.34 (inactive) | -1.59 (inactive) | -0.596 (inactive) | 0.667 (inactive) | -0.385 (inactive) | -0.172 (inactive) | -0.611 (inactive) | -1.77 | 0.178 | 0.157 (inactive) | 0.284 | 1.5 | -5.96 (inactive) | 0.738 (inactive) | 0.185 (inactive)
